From PubChem BioAssay AID504434 (National Center for Advancing Translational Sciences (NCATS), 2011) come the findings set out here.

Structures are written as SMILES. The source made the active and inactive calls. Entries that show only a call come without a potency. The call rests on the fitted dose curve; in most records, active means well fitted curve in the direction sought with a large enough effect; inconclusive means small, poorly fitted or top-dose-only effect, or effect the other way, or another doubt; inactive means no such curve, though single readings can be large or run the other way.

The nature of the experiment: Secondary Assay for lipid storage modulators: AML12 cell LDSA assay for probe SAR. The conditions noted are these: AML12 lipid droplet accumulation, BODIPY 493/503 imaging, oleate; series mostly up to 46.1 µM. In short, it runs like this: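 Lipid-droplet accumulation in oleic acid (400 uM)-loaded AML12 cells was read as BODIPY 493/503 fluorescence, with CMTPX staining counting cells, after 18-24 h at 24 degree celsius with compound. Activity normalised to 20 uM Triacsin C (100% inhibition).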
As to `CC(C)(C)n1ncc2c(=O)n(Cc3ccc(-c4ccccc4C#N)cc3)cnc21`, the Potency result is “inactive”.

For the compound `CCOc1ccc(NC(=O)NC2(C(=O)N3CCCCC3)CCCCC2)cc1`, the Potency entry was “inactive”.

In the case of `O=C(NC1CCCc2c1cnn2-c1ccc(F)cc1F)c1ccccc1` (centres undefined), the Potency result was “inactive”.

In the case of `O=C(Cc1cccs1)Nc1nc(-c2ccncc2)cs1`, the Potency entry is “inactive”.

`Cc1ccc(C)c(-c2csc(NC(=O)CSc3nnc(Nc4ccc(OC(F)(F)F)cc4)s3)n2)c1`: the Potency result was “inactive”.

Regarding `CN(C)CC(=O)NC1CCCc2c1cnn2-c1ccc(F)cc1F` (centres undefined), the Potency entry is “inactive”.

With `COc1cccc(-n2ncc3c2CCCC3NC(=O)c2ccccn2)c1` (centres undefined), the Potency is 44.5 nM [inconclusive] (active).

Regarding `COc1ccc(CCNC(=O)c2cc3sccc3n2Cc2ccc(Cl)cc2)cc1OC`, the Potency is 30.7 nM (active).

Take `O=C(NC1CCCc2c1cnn2-c1ccc(F)cc1F)c1cnsn1` (centres undefined): the Potency entry was “inactive”.

For `COc1ccc(-c2cnc(SCC(=O)Nc3nc(C)cs3)n2Cc2ccco2)cc1`, the Potency entry was “inactive”.

On to `CCOC(=O)C1CCN(C(=O)C(C)(C)NC(=O)Nc2ccc(OC)c(Cl)c2)CC1`, for which the Potency result is “inactive”.

For the compound `O=C(NC1CCCc2c1cnn2-c1ccc(F)cc1F)c1c(F)cccc1Cl` (centres undefined), the Potency result is “inactive”.

As to `COc1ccc(CCNC(=O)c2cc3sccc3n2Cc2ccc(F)cc2)cc1OC`, the Potency was 3150 nM (active).

For `O=C(Nc1cccc2nn(-c3ccc(F)cc3)cc12)c1ccccn1`, the Potency result was “inactive”.
